Reference: article PMC4336329 (PLoS ONE, 2015)
Hit rate of the full screen: of about 310,000 compounds, about 14,000 (4.5%) showed an effect of 50% or more. The effect is printed as a negative number. Many of the other results were omitted from the sample, so strong results are more common in it than they were.

The compounds below were run against human ether-à-go-go-related gene (hERG) potassium channel (human, UniProt Q12809) (assay: primary screen, population patch clamp on CHO cells stably expressing hERG; higher = less effect of the substance).
Chain of human ether-à-go-go-related gene (hERG) potassium channel (Q12809 whole entry, looked up): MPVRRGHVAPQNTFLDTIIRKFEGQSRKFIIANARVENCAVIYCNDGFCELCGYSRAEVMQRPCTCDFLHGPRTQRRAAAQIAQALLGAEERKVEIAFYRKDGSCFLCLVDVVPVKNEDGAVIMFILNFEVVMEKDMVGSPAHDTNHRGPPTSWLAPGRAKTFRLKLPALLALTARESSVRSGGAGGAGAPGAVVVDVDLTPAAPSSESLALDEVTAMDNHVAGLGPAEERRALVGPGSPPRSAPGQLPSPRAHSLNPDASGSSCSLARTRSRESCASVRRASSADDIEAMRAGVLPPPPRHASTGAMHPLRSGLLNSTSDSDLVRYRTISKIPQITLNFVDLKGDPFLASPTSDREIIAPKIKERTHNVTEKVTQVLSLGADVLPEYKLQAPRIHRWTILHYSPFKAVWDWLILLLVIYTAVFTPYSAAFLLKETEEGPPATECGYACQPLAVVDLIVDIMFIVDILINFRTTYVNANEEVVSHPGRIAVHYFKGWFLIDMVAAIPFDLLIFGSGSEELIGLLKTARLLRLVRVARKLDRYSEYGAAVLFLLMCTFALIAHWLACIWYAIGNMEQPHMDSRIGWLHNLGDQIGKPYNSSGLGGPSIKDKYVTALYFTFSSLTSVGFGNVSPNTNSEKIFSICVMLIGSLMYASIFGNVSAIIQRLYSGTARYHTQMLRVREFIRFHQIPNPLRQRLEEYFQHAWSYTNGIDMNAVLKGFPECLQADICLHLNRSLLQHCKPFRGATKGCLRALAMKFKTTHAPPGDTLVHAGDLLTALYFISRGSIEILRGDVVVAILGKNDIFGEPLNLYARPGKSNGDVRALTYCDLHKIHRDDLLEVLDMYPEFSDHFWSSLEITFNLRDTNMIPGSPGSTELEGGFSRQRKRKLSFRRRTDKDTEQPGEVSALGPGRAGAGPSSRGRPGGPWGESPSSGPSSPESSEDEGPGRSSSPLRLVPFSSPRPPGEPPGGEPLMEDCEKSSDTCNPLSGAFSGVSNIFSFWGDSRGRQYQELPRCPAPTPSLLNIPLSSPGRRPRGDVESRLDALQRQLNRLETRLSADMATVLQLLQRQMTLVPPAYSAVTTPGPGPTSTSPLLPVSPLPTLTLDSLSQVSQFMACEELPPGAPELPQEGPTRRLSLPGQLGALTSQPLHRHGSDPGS
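Further: peak tail current of the secondary pulse compared with the same well before compound.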

Compound | hERG current change (%, negative = inhibition) at 10uM [%]
O=C(Nc1nc2ccc(Cl)cc2s1)C1CC1 | 28.7
Cc1ccc(S(=O)(=O)NNC(=O)C(O)(c2ccccc2)c2ccccc2)cc1 | 1.02
O=C(NCc1ccc2c(c1)OCO2)c1ccccc1Cl | -2.6
O=C(O)CCn1cc(/C=C2\SC(=S)NC2=O)c(-c2ccccc2)n1 | 21.8
O=C(c1cc(COc2ccc(F)cc2Cl)on1)N1CC[C@@H]2CCCC[C@H]2C1 | 12.6
O=C1CN(C(=O)N[C@@H](Cc2ccccc2)C(=O)N[C@@H](Cc2ccccc2)C(=O)O)c2ccccc2N1 | 3.79
CCNC(=O)COc1ccc(S(=O)(=O)Nc2ccccc2)cc1 | -1.85
Cc1ccc(N2C(S)=C(C#N)C(=O)NC2c2cccs2)cc1 (centres unmarked) | 15.2
Cc1ccc2nc3c(c(N)c2c1)CCN3c1ccccc1.O=C(O)C(=O)O | -35.4
Cc1sc2ncnc(N3CCC(C(=O)Nc4cc(Cl)ccc4Cl)CC3)c2c1C | 4.42
Cc1ccc(NC(=O)C2CCCN2C(=O)c2cccs2)c(C)c1 (centres unmarked) | 12.7
Cc1c(NC(=O)CSc2nnnn2-c2ccc(C(=O)O)cc2)c(=O)n(-c2ccccc2)n1C | 20.8
CN(C)c1nc2c(N)ncnc2n1[C@H]1O[C@@H](CO)[C@H](O)[C@@H]1O | 7.28
COCCNC(=O)c1ccc(-n2c(SCc3cccnc3)nc3ccccc3c2=O)cc1 | -8.88
O=c1[nH]n(-c2ccc([N+](=O)[O-])cc2)c(=O)c2ccccc12 | 5.47
CCOC(=O)C1CCN(C2CCN(C(=O)c3oc4c(C)c(C)ccc4c3C)CC2)CC1 | -69.3
c1cncc(-c2cn(C[C@H]3CC[C@@H]([C@@H]4CC[C@H](Cn5cc(-c6cccnc6)nn5)O4)O3)nn2)c1 | -58.5
CCCNC(=O)Cn1c(=O)oc2cc(S(=O)(=O)N3CCCC3)ccc21 | 11.9
COc1ccc(C(=O)Nn2c(SCC(=O)NCC3CCCO3)nc3ccccc3c2=O)cc1 (centres unmarked) | 2.75
O=C(NC1CCCCC1)c1ccc(CNc2ccccc2)o1 | -9.19
Cl.c1ccc2c(Nc3ccc4c(c3)OCCO4)c3c(nc2c1)CCC3 | -52.3
O=C(Nc1ccccc1)C1CCN(C(=O)c2ccccc2)CC1 | 4.62
CCOC(=O)C1(Cc2ccccc2)CCCN(C(=O)c2ccc(-n3ccnc3)cc2)C1 (centres unmarked) | -58.4
CC[C@]1(c2ccccc2)C(=O)N(C(=O)OC)N1C(=O)OC | 25.2
O=C(Nc1ccccc1C(=O)N1CCCCC1)c1ccccc1C(F)(F)F | 27.6
O=c1c2ccccc2ncn1-c1ccc([N+](=O)[O-])c(C(F)(F)F)c1 | -3.74
O=C(C1CCN(Cc2ccc(OCc3ccccc3)cc2)CC1)N1CCCC1 | -47.1

Compound | hERG current change (%, negative = inhibition) at 10uM [%]
Cc1ccc2c(c1)N(C)/C(=C/c1cccc[n+]1CCO)S2.[I-] | -9.09
COc1ccc(Cl)cc1S(=O)(=O)N1CCCC(C(=O)N2CCOCC2)C1 (centres unmarked) | -69.4
CC(C)(C)c1nnc(NC(=O)NS(=O)(=O)c2ccccc2)s1 | 19.7
CCCOc1ccc(S(=O)(=O)N2CCCC2)cc1[N+](=O)[O-] | -30.1
CCCC(=O)Nc1ccc(C(=O)O)cc1NC(=O)CCC | 8.09
Cc1nn(S(=O)(=O)c2ccccc2)c(C)c1Sc1ccc([N+](=O)[O-])cc1 | -6.26
COc1cc2c(cc1NC(=O)COC(=O)CNS(=O)(=O)c1ccc(C)cc1)oc1ccccc12 | 1.63
COc1ccc(C(=O)NCC(=O)N2CCc3ccccc3C2)cc1 | -2.27
Cc1ccc(-c2ccc(=O)n(CC(=O)NCCN3CCCCC3C)n2)cc1 (centres unmarked) | 0.96
NC(=O)Nc1ccc(C(=O)OCC(=O)N2CCc3ccccc3C2)cc1 | 5.29
O=C(CN1C(=O)COc2ccccc21)NCCCN1CCN(c2ccccc2F)CC1 | -10.7
COC(=O)c1ccc2c(c1)C(C)(C)C(/C=C/c1ccccc1O)=[N+]2C.[I-] | -69.5
CCC1CCCCN1CCCNC(=O)c1ccc(N2CCOCC2)c(NS(=O)(=O)c2ccc(OC)cc2)c1 (centres unmarked) | -57.6
O=C(O)C1CC(=O)N(c2ccc(F)cc2)C1 (centres unmarked) | 14.1
CCCCOC(=O)C(C#N)c1nc2ccccc2nc1N1CCN(Cc2ccc3c(c2)OCO3)CC1 (centres unmarked) | -7.01
Oc1c(Br)cc(C2N=C(c3ccccc3Cl)NO2)cc1Br (centres unmarked) | -2.5
COc1ccc(NC(=O)CN2CCN(Cc3ccccc3)CC2)cc1 | -52.8
COc1cccc(S(=O)(=O)N2CCN(Cc3ccc4c(c3)OCO4)CC2)c1 | -24.4
CCN(CCCNC(=O)CC(C(=O)N1CCc2ccccc21)n1ccnc1)c1cccc(C)c1 (centres unmarked) | -65
Cn1nc(C(F)(F)F)c(-c2ccc(F)cc2)c1NC(=O)c1ccco1 | -32.8
COC(=O)c1ccc(NC(=O)CCN2CCN(CCC(=O)Nc3ccc(C(=O)OC)cc3)CC2)cc1 | -15.4
CCCCOC(=O)C(C#N)c1nc2ccccc2nc1N1CCOCC1 (centres unmarked) | -12.8
OCCC1CN(Cc2cccc3nccnc23)CCN1C1CCCC1 (centres unmarked) | -4.4
NNC(=O)c1ccc(COc2ccc3c(c2)CCC3)o1 | 0.852
COc1ccc(CCNC(=O)c2cc3c(=O)n4ccccc4nc3n(CC3CCCO3)c2=N)cc1OC (centres unmarked) | -78.4
CCc1ccc(OCCOCC(O)CN2CCN(Cc3ccc(Cl)cc3)CC2)cc1.Cl (centres unmarked) | -73.5
